Reference: PubChem BioAssay AID1347056 (Sanford-Burnham Center for Chemical Genomics, 2019)
The campaign covered roughly 360,000 compounds. About 3,600 (1%) were called active. The entries come from a sample that favours actives as a whole. Values without a mark were called inactive.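 How the source made its calls: active means compounds whose plate-normalised and pattern-corrected inhibition of the luciferase reporter signal at the single screening dose is 50% or more; inactive means the rest.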

Assay: inhibitors of TROY-driven NF-kB signaling, primary screen, Q293 LMP1-TROYcd cells, NF-kB luciferase, uHTS (AID 1347056)
Conditions: Q293 LMP1-TROYcd NF-kB luciferase reporter, 4 h; at 10 µM; active compounds read high

| Compound | inhibition |
| --- | --- |
| CN(C)/C=C/C(=O)c1cnc2sccn2c1=O | 11.6% |
| COc1ccc(/C=C/c2noc(-c3ccccc3OC(C)=O)n2)cc1 | 48.6% |
| Cc1ccc(CN(Cc2cccnc2)C(=S)Nc2cc(Cl)ccc2C)cc1 | -0.68% |
| O=C(C1CCN(c2nnc(-n3cccc3)s2)CC1)N1CCc2ccccc2C1 | 22.4% |
| Cc1cccc(CS(=O)(=O)c2ncc(Cl)c(C(=O)Nc3ccc(F)cc3)n2)c1 | 70.8% (active) |
| CC(C)CNc1ncnc2c1cnn2Cc1ccc(Cl)cc1 | -3.29% |
| Clc1ccc(Cn2ncc3c(NCc4cccnc4)ncnc32)cc1 | 58.7% (active) |
| Cc1ccc(N2CCN(c3ccc([N+](=O)[O-])cn3)CC2)c(C)c1 | 5.6% |
| CN1CCN(CCCNC(=O)c2ccc(/C=C3\Oc4ccccc4N(Cc4ccc(Cl)cc4)C3=O)cc2)CC1 | 80.6% (active) |
| Cc1cccc(CN2CCC(CNC(=O)Nc3ccc(F)c(Cl)c3)CC2)c1 | 12.4% |
| CCOc1cc(/C=N/NC(=O)OC)ccc1OCCSc1ccc(Cl)cc1 | 14.9% |
| CCOC(=O)[C@]12CCC=C1N(Cc1ccco1)C(=O)[C@H](CC(=O)N1CCSCC1)C2 | -1.7% |
| COc1ccc(C(C)=O)cc1CN1C(=O)NC2(CCCCC2C)C1=O (configuration not stated) | 19% |
| Cc1cc(Br)cn2c(Cc3ccccc3C(F)(F)F)c(C3CCCCC3)nc12 | 15.5% |
| O=C(c1noc2c1CCCC2)N1CCc2ccccc2C1 | -14.7% |
| CCn1c(Cc2ccc(OC)cc2)nnc1SCC(=O)Nc1ccc(N2CCOCC2)cc1 | 4.48% |
| COc1ccc(CCNC(=O)c2ccccc2-c2ccccc2C(=O)O)cc1OC | -8% |
| CCOc1ccc(CCNC(=O)CCc2nnc3ccc(N4CCCC4)nn23)cc1OCC | 3.54% |
| CN(C)S(=O)(=O)c1ccc2oc(SCC(=O)Nc3ccccc3F)nc2c1 | -36.4% |
| Cc1ccsc1C(=O)OCC(=O)Nc1cccc(F)c1 | -57.4% |
| CC(=O)Nc1ccc(C(=O)CSc2nc3ccc(C)cc3[nH]2)cc1 | -46.4% |
| Cc1nc2sccn2c(=O)c1S(=O)(=O)NCCc1ccccc1 | -4.17% |
| COc1nc(NC2CCCCC2)nc(N2CCCCCC2)n1 | 51.7% (active) |

| Compound | inhibition |
| --- | --- |
| Cc1ccc(S(=O)(=O)N(C)c2nc3ccccc3n3c(C(C)C)nnc23)cc1 | 6.76% |
| Cc1ccc(C(=O)Nc2ccc3c(c2)OCCO3)cc1S(=O)(=O)N1CCOCC1 | -52% |
| CC(C)(C)NC(=O)c1ccc(Cn2cc(C(F)(F)F)ccc2=O)cc1 | 9.78% |
| CCOC(=O)C1CCCN(C(=O)c2ccc(C)c(F)c2)CC1 (configuration not stated) | 1.56% |
| CC(=O)c1ccc(N2CCN(S(=O)(=O)c3ccc4c(c3)CC(=O)N4C)CC2)cc1 | -27.6% |
| CN1OC[C@@H]2CN(S(=O)(=O)c3cccc4ccccc34)[C@H](c3ccc(N4CCCCC4)cc3)C[C@@H]21 | 14.6% |
| CCCCSc1nnc2c(n1)OC=Nc1ccccc1-2 | -39.1% |
| NC(=O)c1cc(S(=O)(=O)N2CCCC2)ccc1OCc1ccc(F)cc1 | -16.9% |
| O=C(Nc1nnc(COc2ccccc2)s1)Nc1ccccc1F | -7.72% |
| COCCN(C(=O)CCC(=O)Nc1ccccn1)C(C(=O)NCCC(C)C)c1ccc(OC)cc1 (configuration not stated) | 5.49% |
| CCOC(=O)c1c(-c2ccccc2)oc2cc(Br)c(O)c(C=O)c12 | 74.6% (active) |
| Cc1ccc(CSc2nc(-c3ccccc3)c(C#N)c(=O)[nH]2)cc1 | 54% (active) |
| CC(=O)Nc1cccc(C(=O)OCC(=O)c2ccc3c(c2)OCO3)c1 | 64.7% (active) |
| Cc1[nH]c(=O)c(C(=O)/C=C/c2ccccc2)c2c1CCCC2 | 52% (active) |
| Cc1ccc(Cc2c(-c3ccc(C)cc3)nc3c4ccccc4ccn23)cc1 | 54.4% (active) |
| C=CCSc1nsc(NC(=O)Nc2cccc(C(C)=O)c2)n1 | 55.9% (active) |
| CC1CCc2c(sc(NC(=O)c3ccc(Cn4cc(Br)cn4)o3)c2C(N)=O)C1 (configuration not stated) | -4.02% |
| COc1ccccc1CNC(=O)CN1CCC(n2cnc3cc(F)ccc32)CC1 | 2.42% |
| O=C(Nc1ncccc1O)c1ccc(S(=O)(=O)N2CCCCCC2)cc1 | -10.3% |
| CC(=O)Nc1cccc(-c2cc(NC(C)=O)c3ncc(-c4ccccc4)n3c2)c1 | 80.3% (active) |
| COC(=O)Cc1cc(=O)oc2c(C)c(O)ccc12 | 11.1% |
| CCCc1cc(=O)[nH]c2nnc(SCC(=O)Nc3nnc(SCC)s3)n12 | -11.1% |
| O=c1c(/C=N/O)coc2ccc(Cl)cc12 | 12.5% |

| Compound | inhibition |
| --- | --- |
| Cc1ccc(C(=O)N/C(=C\c2ccc(F)cc2)C(=O)NCCN2CCOCC2)cc1 | -5.95% |
| COC(=O)[C@H](Cc1ccccc1)NC(=O)[C@@H]1C[C@H]1[C@@H](NC(=O)OCc1ccccc1)c1ccccc1 | 5.51% |
| CCCNC(=O)c1c(Cl)cnn1-c1ccc(C)cc1 | -51.1% |
| O=C(CN1CCN(C2CCS(=O)(=O)C2)CC1)N1N=C(c2ccc(Cl)cc2)CC1c1ccco1 (configuration not stated) | 58.2% (active) |
| CC(Sc1nncn1C)C(=O)Nc1cc(C(F)(F)F)ccc1N1CCOCC1 (configuration not stated) | -8.48% |
| CCOc1ccc(/C=C(/NC(=O)c2ccccc2)C(=O)NCCC(=O)O)cc1 | 4.42% |
| C#CCNC(=O)[C@H](Cc1ccc(C(=O)c2ccccc2)cc1)NC(=O)OC(C)(C)C | 5.88% |
| CC(Oc1ccccc1)C(=O)Nc1oc(-c2ccco2)c(-c2ccco2)c1C#N (configuration not stated) | 14.3% |
| CN(C)C(=O)c1ccc2c(c1)C1C3CCC(C3)C1C(c1ccccc1)N2 (configuration not stated) | -1.11% |
| COc1cccc2c(C)c(C(=O)O)[nH]c12 | 74.3% (active) |
| CC(OC(=O)c1ccccc1NCCO)C(=O)Nc1ccnn1C(C)C (configuration not stated) | 4.88% |
| COC(=O)[C@]1(C)N[C@H](CN(C)C(=O)c2ccc(C(C)(C)C)cc2)[C@@H]2C(=O)N(C)C(=O)[C@@H]21 | -13.4% |
| COc1ccc(-c2nn(-c3ccccc3)cc2CN2CCCO2)c(F)c1 | -17.1% |
| CCC1(C)NC(=O)N(CC(=O)N2CCN(c3cccc(Cl)c3)CC2)C1=O (configuration not stated) | -0.65% |
| COc1cc(N2C(=O)CSC2=S)cc(OC)c1OC | 33.1% |
| Cc1cccc2nc(CSc3nc4[nH]ncc4c(=O)n3-c3cccc(Cl)c3)cc(=O)n12 | 35.3% |
| C/C(CC(=O)NC(C)c1ccccc1)=N\NC(N)=S (configuration not stated) | 0.63% |
| COc1ccc(C)cc1NC(=O)CSc1cccc[n+]1[O-] | 13% |
| O=[N+]([O-])/C=C/c1ccc2c(ccn2Cc2ccccc2)c1 | 81.4% (active) |
| CCn1c(SCc2cccc(C(=O)O)c2)nnc1-c1ccc(Cl)cc1 | 6.17% |
| COc1ccc(OC)c(C(O)c2nc3ccccc3n2C)c1 (configuration not stated) | -7.8% |
| CC(NS(=O)(=O)c1ccc(Cl)cc1)C(=O)Nc1ccc2c(c1)OCCO2 (configuration not stated) | 2.15% |
| Nc1nnc(SCC(=O)NC2CCCc3ccccc32)s1 (configuration not stated) | 21% |

| Compound | inhibition |
| --- | --- |
| COc1ccc(S(=O)(=O)N2C[C@H]3CON(C)[C@H]3C[C@H]2c2cccc(Br)c2)cc1 | 0.2% |
| CN1CCN(S(=O)(=O)c2cccc(C(=O)Nc3sccc3C#N)c2)CC1 | -0.51% |
| O=C(NCCC1CCCCN1S(=O)(=O)c1cccs1)C(=O)Nc1ccc(F)cc1F (configuration not stated) | 1.77% |
| COc1ccccc1-c1oc2ccccc2c1C#CCCCCO | 2.78% |
| COc1ccc(CNC(=O)CN2C(=O)c3ccccc3S2(=O)=O)cc1 | 9.08% |
| O=C(N=C1SC2CS(=O)(=O)CC2N1Cc1ccccc1)c1ccccc1 (configuration not stated) | -0.57% |
| CC(C)CCNC(=O)c1ccc2c(Cl)c3c(nc2c1)CCC3 | 55.3% (active) |
| CC(=O)N1N=C(c2ccncc2)OC1(Cc1ccccc1)Cc1ccccc1 | 5.47% |
| COc1ccc(/C(C)=N/N2CCOCC2)c(O)c1 | 6.68% |
| CC(C)(Oc1ccc(C2CC2(Cl)Cl)cc1)C(=O)O (configuration not stated) | -11.2% |
| O=C1CSC(=S)N1c1ccc(Cl)c(Cl)c1 | 33.2% |
| Cc1ccc(CS(=O)Cc2ccc(C(=O)N3CCOCC3)o2)cc1 (configuration not stated) | -4.44% |
| O=C1COc2ccc(C(=O)CSc3ccc(Br)cc3)cc2N1 | 6.67% |
| CCCCC[C@H]1CN(C2CCCCC2)C(=O)[C@@H]1CC(=O)NCc1ccc(OC)cc1 | 14.9% |
| CC1(C(=O)O)CCCN(C(=O)/C=C/c2ccccc2)C1 (configuration not stated) | -7.33% |
| CCCCN1C(=O)C(=O)N(CC(=O)Nc2cccc(C(C)=O)c2)C1=O | -16.1% |
| Cc1cccc(NC(=S)NCc2ccc3[nH]c4c(c3c2)CCCC4)c1 | 63.8% (active) |
| Cc1c(C)n(Cc2ccc(Cl)cc2)c2ccc(C(=O)NCCCN3CCOCC3)cc12 | -9.92% |
| O=C(Oc1ccc(-c2nnco2)cc1)c1ccc(F)c(S(=O)(=O)N2CCOCC2)c1 | 40.2% |
| O=C1c2ccccc2C(=O)N1CCC#Cc1ccc2cc(C3(O)CCCCC3)oc(=O)c2c1 | 64.8% (active) |
| COc1ccccc1CN(C)c1nnnn1-c1ccccc1 | 7.2% |
| CCCS(=O)(=O)N1CCC(C(=O)NCCc2ccc(OC)c(OC)c2)CC1 | 0.11% |
| O=C(Cn1c(NCCO)nc2ccccc21)c1ccc(Cl)cc1Cl | 22.3% |
